# Platelet DG rel: inhibitors of platelet dense granule secretion, primary screen, cell-based, MLPCN, human platelets | human platelet-rich plasma, SFLLRN dense granule ATP release, luminescence | inhibition, %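 (compounds screened at 7.5 µM in platelet-rich plasma)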 | hit rate 0.22% among 300,000 | AID 1663, 2009;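 active = mean replicate score, as percent of positive control, at or above 50; inconclusive = mean below 50 but at least one replicate at or above 50; inactive = mean and every replicate below 50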
# HIF activator: HIF pathway transcriptional activators, primary screen, cell-based, U2OS HRE-luciferase, luminescence; U2OS HRE-luciferase reporter; normalized: DMSO 0%, desferrioxamine 100%; activation, % at 7.5 µM (by protocol); hit rate 0.32% among 300,000; AID 1910, 2009;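 active = mean activation of at least 10% of the iron chelator positive control signal, with at least half of replicates also reaching 10%; inconclusive = mean and replicate majority disagree about reaching 10%; inactive = mean and most replicates under 10%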
# VLA-4 inh: inhibition in human VLA-4 binding assay, primary screen, VLA-4 allosteric modulator project, MLPCN library, flow cytometry, VLA-4 expressing cells. AID 2557, 2010. inhibition, % (about 7 µM as worked out from the volumes in the protocol). hit rate 0.2% among 330,000. ligand binding flow cytometry. Integrin alpha-4 (Homo sapiens), P13612; in the data active = inhibition above about 50%
# Target sequence (P13612 whole entry, looked up): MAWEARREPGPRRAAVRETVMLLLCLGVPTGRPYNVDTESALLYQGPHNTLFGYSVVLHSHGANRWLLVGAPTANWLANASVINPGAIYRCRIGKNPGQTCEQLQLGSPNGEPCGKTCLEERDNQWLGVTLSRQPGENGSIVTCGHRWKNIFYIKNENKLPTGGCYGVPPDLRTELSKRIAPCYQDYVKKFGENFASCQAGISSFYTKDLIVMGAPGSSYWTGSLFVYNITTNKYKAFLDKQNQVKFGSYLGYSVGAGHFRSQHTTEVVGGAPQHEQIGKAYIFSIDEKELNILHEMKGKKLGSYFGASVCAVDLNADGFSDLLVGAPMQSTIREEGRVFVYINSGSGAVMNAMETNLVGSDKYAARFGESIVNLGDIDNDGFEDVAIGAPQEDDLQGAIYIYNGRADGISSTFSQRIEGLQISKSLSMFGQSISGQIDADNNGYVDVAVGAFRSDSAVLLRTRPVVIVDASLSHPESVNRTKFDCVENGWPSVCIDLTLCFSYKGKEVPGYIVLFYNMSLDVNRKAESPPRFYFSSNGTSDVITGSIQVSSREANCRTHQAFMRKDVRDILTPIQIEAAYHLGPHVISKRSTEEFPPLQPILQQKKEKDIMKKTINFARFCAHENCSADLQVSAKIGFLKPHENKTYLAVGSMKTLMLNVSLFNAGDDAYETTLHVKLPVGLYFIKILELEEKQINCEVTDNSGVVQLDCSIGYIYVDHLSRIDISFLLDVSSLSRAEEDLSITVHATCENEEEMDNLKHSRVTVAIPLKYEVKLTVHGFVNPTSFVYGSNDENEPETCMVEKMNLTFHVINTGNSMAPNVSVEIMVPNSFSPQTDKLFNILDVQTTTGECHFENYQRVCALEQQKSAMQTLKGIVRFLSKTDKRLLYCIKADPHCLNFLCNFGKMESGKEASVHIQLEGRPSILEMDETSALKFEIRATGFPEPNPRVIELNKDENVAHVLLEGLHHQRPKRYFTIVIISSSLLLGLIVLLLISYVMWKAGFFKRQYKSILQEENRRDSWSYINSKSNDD
# AI-2 QS mod: Vibrio harveyi AI-2 quorum sensing modulators, primary screen, JMH597 strain, luminescence/OD600 ratio | activity change, % at 7.5 µM | AID 2094, 2009 | Vibrio harveyi JMH597 AI-2 luminescence/OD600 ratio, 9 h; active compounds read low; strain lacks LuxN and CqsS sensors; 0 = neutral-control median | hit rate 0.4% among 300,000; in the data active = activity change below about -75%, passing the limit was not always enough; inconclusive = no clear call, values can overlap the other calls;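 note: luminescence divided by OD600 gain over 9 h not by final OD600 alone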
# CHT allo act: CHT positive allosteric modulators, primary screen, cell-based, membrane potential dye, choline EC20 | AID 488977, 2010 | B-score at 10 µM | hit rate 0.49% among 310,000 | CHT-expressing cells; active compounds read high; LV-AA mutant CHT in HEK293 cells | High affinity choline transporter 1 (Homo sapiens), Q9GZV3;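 active = initial fluorescence not abnormally high and integrated response B-score, plate-corrected, over 3 SD above library mean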
# CHT block: inhibitors of human choline transporter CHT | B-score at 10 µM | CHT-expressing cells, membrane potential dye, choline response; active compounds read low | hit rate 0.86% among 310,000 | AID 488975, 2010 | High affinity choline transporter 1 (Homo sapiens), Q9GZV3;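 active = B-score over 3 SD under the library average, and starting fluorescence ratio not unusually high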;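 note: choline stimulus applied at its EC90 after an EC20 pre-addition; B-score computed on integrated fluorescence ratio after choline addition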
# JMH597 growth rt: Vibrio harveyi growth inhibition, confirmation, counter-screen for AI-2 quorum sensing project, JMH597 strain, OD600 absorbance; hit rate 1% among 750; growth inhibition, % at 7.5 µM; 9 h; lacks LuxN and CqsS sensors; AID 2726, 2010; shares compounds with AI-2 QS mod;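 active = every replicate shows growth inhibition above 50%; inconclusive = at least half, but not all, replicates pass that cutoff; inactive = fewer than half of replicates pass it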
# BB721 const-QS lum: luminescence inhibition in constitutive-on V. harveyi, confirmation, counter-screen for LuxS inhibitor project, strain BB721, luminescence readout | shares compounds with AI-2 QS mod | Vibrio harveyi BB721 luminescence, 9 h | inhibition, % at 7.5 µM | hit rate 95% among 750;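 active = inhibition above about 80% in every replicate, not just on average, limit read from the data; inconclusive = at least half of replicates past the limit, but not all; inactive = fewer than half of replicates past the limit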
# BB721 growth: growth inhibition of V. harveyi BB721, confirmation, cytotoxicity control for AI-2 quorum sensing inhibitors, strain BB721, absorbance OD600; hit rate 3% among 750; AID 2728, 2010; Vibrio harveyi BB721 growth, 9 h; shares compounds with AI-2 QS mod; growth inhibition, % at 7.5 µM;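 active = every replicate shows growth inhibition above 50%; inconclusive = at least half but not all replicates above 50% inhibition; inactive = under half of replicates above 50% inhibition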
# AI-2 QS JMH597: Vibrio harveyi AI-2 signaling luminescence modulation – JMH597 strain, confirmation | shares compounds with AI-2 QS mod | hit rate 97% among 750 | inhibition, % at 7.5 µM | Vibrio harveyi JMH597 AI-2 quorum sensing luminescence, 9 h; luxN and CqsS knockout, AI-2 only | AID 2736, 2010;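 active = every replicate shows more than 75% inhibition of signal versus neutral control wells; inconclusive = half to three quarters of replicates exceed 75% inhibition; inactive = fewer than half of replicates exceed 75% inhibition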
# * marks the source's active call; other numbers are inactive results; i = inactive; ? = inconclusive; · = no result shown. This is a sample that favours compounds with a hit; in the whole collection about 2.2% have one here.
SMILES,Platelet DG rel,HIF activator,VLA-4 inh,AI-2 QS mod,CHT allo act,CHT block,JMH597 growth rt,BB721 const-QS lum,BB721 growth,AI-2 QS JMH597
CC(C)c1ccc(NC(=O)COc2ccccc2)cc1,-1,3,9,-20,i,i,·,·,·,·
COc1ccc(/C=N/NC(=O)c2cc3cc(OC)c(OC)cc3[nH]2)cc1,5,-1,3,33,i,i,·,·,·,·
Cc1ccc(CNS(=O)(=O)c2ccc3c(c2)C(C)(C)C(=O)N3C)cc1,2,0,-6,13,i,i,·,·,·,·
O=C1Nc2ccc(S(=O)(=O)NCc3ccccn3)c3cccc1c23,9,2,·,34,·,·,·,·,·,·
FC(F)(F)c1cccc(Cc2noc(CN3CCCC(OCc4ccccn4)C3)n2)c1 (centres undefined),4,0,-7,13,i,i,·,·,·,·
COc1ccc(CNC(=O)Nc2cccc(Cl)c2)cc1,·,·,25,-94*,i,i,0,97*,14,98*
Cc1cc(/C=N/n2c(COc3ccccc3)nc3ccccc3c2=O)c(O)c([N+](=O)[O-])c1,-2,15*,1,-12,i,i,·,·,·,·
O=C(C1CCN(Cc2nc(Cc3cccc(F)c3)no2)CC1)N1CCOCC1,6,0,-1,14,i,i,·,·,·,·
COc1ccc(N=C2SCC(c3ccccc3)=NN2C)cc1,-13,1,-2,-87*,i,i,51,90*,146,95*
COc1cc(NC(=O)CN2C(=O)NC(c3ccccc3)(c3ccccc3)C2=O)cc(OC)c1,-6,0,8,-89*,i,i,36,22,14,44
CCOC(=O)c1ccc(S(=O)(=O)Nc2ccc3cn[nH]c3c2)cc1,-7,0,-7,-90*,i,i,28,95*,28,97*
CCOc1ccccc1OCCCC(=O)Nc1cc(S(=O)(=O)N2CCOCC2)ccc1OC,·,·,-2,·,·,·,·,·,·,·
O=C(NC(=S)N1CCCCC1)c1csc([N+](=O)[O-])c1,-2,2,10,22,i,i,·,·,·,·
Cc1ccccc1CS(=O)(=O)c1cn(CC(=O)N2CCOCC2)c2ccccc12,1,0,-9,0,i,i,·,·,·,·
CCOC(=O)c1ccc(NC(=O)COc2ccc(CNC3CCCCC3)cc2OC)cc1,2,0,27,17,i,i,·,·,·,·
CN1C(=O)N(CC(=O)N2CCN(S(=O)(=O)c3ccc(Cl)s3)CC2)C(=O)C12CCCCC2,·,·,6,·,·,·,·,·,·,·
O=C1NN=C(c2ccc(Br)cc2)CC1c1ccc(Cl)cc1 (centres undefined),1,0,12,-84*,i,i,4,98*,12,97*
C=Cn1cc[n+](CC(=O)c2cccs2)c1,0,-1,2,10,i,i,·,·,·,·
CCOC(=O)C1=C(C)NC(=S)NC1C (centres undefined),35,0,-8,-82*,i,i,27,56,31,72
CC(C(=O)Nc1ccc(O)cc1C(=O)O)N1C(=O)/C(=C\c2cccs2)SC1=S (centres undefined),10,0,-8,8,i,i,·,·,·,·
O=C(Cn1nnc(-c2ccccc2)n1)c1ccccc1,-9,0,-2,-94*,i,i,28,98*,2,99*
CC(C)c1nc(CNC(=O)c2ccc(OC3CCN(Cc4ccccn4)CC3)cc2)cs1,-8,0,24,-2,i,i,·,·,·,·
O=C1COc2ccc(C(=O)COC(=O)Cc3ccsc3)cc2N1,8,0,1,-85*,i,i,27,95*,11,97*
COc1ccc(S(=O)(=O)c2nnn(-c3cccc(Cl)c3)c2N)cc1,4,0,-28,?,i,i,1,99*,-70,100*
CC(C)c1ccc(OCC(=O)N2CCc3ccccc3C2)cc1,0,0,24,?,i,i,12,85*,12,90*
SMILES,Platelet DG rel,HIF activator,VLA-4 inh,AI-2 QS mod,CHT allo act,CHT block,JMH597 growth rt,BB721 const-QS lum,BB721 growth,AI-2 QS JMH597
CC(=O)N1c2ccc(S(=O)(=O)N3CCC(C(=O)Nc4cccc(Cl)c4)CC3)cc2CC1C (centres undefined),-15,0,4,6,i,i,·,·,·,·
COc1cc(OC)cc(C(=O)OCC(=O)NC2CCCCCC2)c1,·,·,2,·,·,·,·,·,·,·
Clc1ccc(CON/C=N/c2ncnc3sccc23)c(Cl)c1,-5,0,-2,-95*,i,i,8,90*,22,94*
CC(=O)c1ccc(N/C=C\C(=O)c2ccc(C)cc2)cc1,2,2,8,16,i,i,·,·,·,·
COc1ccc(C(=O)Nc2cc3c(cc2OC)CCCC3)cc1Br,6,-2,0,24,i,i,·,·,·,·
COc1ccc(Cc2nc(-c3cccc(C)c3)no2)cc1,0,3,0,-80*,i,i,3,94*,-259,96*
CN(C)c1ccc(NC(=O)Cc2ccccc2)c2ccccc12,2,0,9,29,i,i,·,·,·,·
Cc1ccccc1Nc1nc(N)nc(COc2ccc(C#N)cc2)n1,0,0,13,-83*,i,i,10,93*,22,96*
CSCCC1NC(=O)N(CC(=O)Nc2ccc(N3CCCCC3)cc2)C1=O (centres undefined),-2,0,9,-82*,i,i,-2,91*,-11,95*
c1ccc(OCCSc2nc3ccccc3o2)cc1,-2,1,22,-80*,i,i,27,94*,7,96*
Cc1ccc(/C=C/C(=O)c2ccc(O)cc2)cc1,8,1,0,-94*,i,i,-7,97*,-22,98*
O=C(Cn1c(=O)sc2ccccc21)Nc1ccc(S(=O)(=O)N2CCCC2)cc1,1,-1,7,-97*,i,i,15,99*,2,99*
CCCn1c(SCC(=O)Nc2ccccc2-c2ccccc2)nnc1-c1ccoc1C,·,-1,4,11,i,i,·,·,·,·

# Screening data: PubChem, several laboratories
